# PubChem BioAssay (EPA / NIEHS)
# Records with an inconclusive call do not appear. Calls of active or inactive are those of the source. Rule for the calls: active = hit-call score of the fitted dose curve at least 0.9, where 1 is the maximum; inconclusive = response in the unintended direction; inactive = score below 0.9.
# Test: Tanguay_ZF_120hpf_SNOU_legacy: (Legacy) Oregon State University Tanguay Lab 120 Hour Post-fertilization zebrafish Assay for Snout Malformation (AID 2283637)
# Protocol: Tanguay_ZF_120hpf_legacy is a whole embryo, multiplexed endpoint assay using zebrafish larvae exposed for 120 hours post fertilization on a 96-well plate.Tanguay_ZF_120hpf_SNOU_legacy is one of one assay component(s) measured or calculated from the Tanguay_ZF_120hpf_legacy assay. It is designed to make measurements of zebrafish development as detected with brightfield microscopy of developing zebrafish embryos.Data from the assay component Tanguay_ZF_120hpf_SNOU_legacy was analyzed into 1 assay endpoints. This assay endpoint, Tanguay_ZF_120hpf_SNOU_legacy, was analyzed in the positive analysis fitting direction relative to DMSO as the negative control and baseline of activity. Using a type of morphology reporter, gain-of-signal activity can be used to understand changes in developmentals as they relate to the whole embryo. To generalize the intended target to other relatable targets, this assay endpoint is annotated to the zebrafish development intended target family, where the subfamily is embryonic snout morphogenesis.
# Zebrafish husbandry: Tropical 5D wild-type adult zebrafish were housed in at an approximate density of 1000 per 100 gallon tank at the Sinnhuber Aquatic Research Laboratory, Oregon State University, Corvallis, OR. Each tank was kept at standard laboratory conditions of 28C on a 14-h light/10-h dark photoperiod in fish water consisting of reverse osmosis water supplemented with a commercially available salt (Instant Ocean). Spawning funnels were placed into the tanks the night prior, and embryos were collected and staged. To increase bioavailability, the chorion was enzymatically removed using pronase (63.6mg/ml, >/= 3.5U/mg, Sigma-Aldrich: P5147) at 4 hours post fertilization (hpf) using a custom automated dechorionator.Chemical exposures: Six hpf dechorionated embryos were placed 1 embryo per well in a 96-well plate prefilled with 90 ul of EM using automated embryo placement systems (AEPS). Ten microliters of each row of dilution plate 2 was added to 2 exposure plates. The final DMSO concentration used was 0.64% (vol/vol). Thirty-two embryos were also exposed to 5uM trimethyltin chloride (positive control). Plates were sealed to prevent evaporation and foil covered to reduce light exposure and kept in a 28C incubator. Embryos were statically exposed until 120 hpf. At 24 hpf, embryos were assessed for photomotor response using a custom photomotor response analysis tool (PRAT) and for developmental toxicity endpoints (MO24: mortality at 24 hpf, DP: developmental progression, SM: spontaneous movement, and NC: notochord distortion). At 120 hpf, locomotor activity was measured using Viewpoint Zebralab and assessed for 18 endpoints. Zebrafish acquisition and analysis program (ZAAP), a custom program designed to inventory, acquire, and manage zebrafish data, was used to collect developmental endpoints as either present or absent (i.e., binary responses were recorded). If mortality occurred for an embryo (at either 24 or 120 hpf), the non-mortality endpoints were not measured.
Compound,outcome,AC50
COS(C)(=O)=O,inactive,
CNC(C)=O,inactive,
CCCCOC(=O)c1ccccc1,inactive,
CCCCCCCCCCCCCCCCOS(=O)(=O)O,inactive,
c1ccc(C(O[C@@H]2CCCN(CCc3ccc4c(c3)OCO4)C2)c2ccccc2)cc1,,44.2 µM (active)
OC(CCl)CCl,inactive,
O=C(O)c1ccc2c(c1)nc(C(=O)NC1CCN(C3CC3)CC1)n2Cc1cc(-c2ccc(Cl)s2)on1,inactive,
Cc1ncc([C@@H](CCCCCCc2ccc3c(n2)NCCC3)CC(=O)O)cn1,inactive,
c1ccc2c(c1)-c1cccc3c1c-2cc1ccccc13,inactive,
CCCCCCCC/C=C\CCCCCCCC(=O)OC[C@@H](O)[C@H]1OC[C@H](O)[C@H]1O,inactive,
CCCOc1ccc(S(=O)(=O)N2CCN(CC)CC2)cc1-c1nc2c(CC)n(Cc3ccccn3)nc2c(=O)[nH]1,inactive,
C=CN1CCCC1=O,inactive,
CC1(C)C(=O)N(Cl)C(=O)N1Cl,inactive,
OC[C@H]1O[C@@H]2O[C@H]3[C@H](O)[C@@H](O)[C@@H](O[C@H]4[C@H](O)[C@@H](O)[C@@H](O[C@H]5[C@H](O)[C@@H](O)[C@@H](O[C@H]6[C@H](O)[C@@H](O)[C@@H](O[C@H]7[C@H](O)[C@@H](O)[C@@H](O[C@H]1[C@H](O)[C@H]2O)O[C@@H]7CO)O[C@@H]6CO)O[C@@H]5CO)O[C@@H]4CO)O[C@@H]3CO,inactive,
COc1cc2c(c(OC)c1OC)-c1ccc(OC)c(=O)cc1[C@@H](NC(C)=O)CC2,inactive,
O=c1[nH]cnc2c1ncn2[C@H]1CC[C@@H](CO)O1,inactive,
OC[C@H]1O[C@@](CO)(O[C@H]2O[C@H](CO)[C@@H](O)[C@H](O)[C@H]2O)[C@@H](O)[C@@H]1O,inactive,
O=S1(=O)CCCO1,inactive,
OCc1ccccc1,inactive,
NNC(=O)c1ccncc1,inactive,

Compound,outcome,AC50
CCCc1ccccc1,inactive,
NC(=O)N(O)[C@@H]1COc2cc(OCc3ccccc3)ccc21,inactive,
CC(C)c1nnc2ccc(-c3ocnc3-c3cc(F)ccc3F)cn12,inactive,
NC(N)=O,inactive,
O=C(O)[C@H](O)[C@@H](O)C(=O)O,inactive,
C[C@]12C=CC(=O)C=C1CC[C@H]1[C@@H]3C[C@@H](O)[C@](O)(C(=O)CO)[C@@]3(C)C[C@H](O)[C@@]12F,inactive,
O=C(O)c1cccc(C[C@@H]2COc3ccc(OCc4nc5cc(F)ccc5s4)cc3[C@@H]2O)c1,,3.99 µM (active)
CC(C)CC(C)O (stereo not given),inactive,
NC(=O)NN=Cc1ccc([N+](=O)[O-])o1,inactive,
CCCCN1C(=O)[C@@H]([C@H](O)C2CCCCC2)NC(=O)C12CCN(Cc1ccc(Oc3ccc(C(=O)O)cc3)cc1)CC2,inactive,
CCCCCCCCN(C)C,inactive,
O=C1CN(N=Cc2ccc([N+](=O)[O-])o2)C(=O)N1,inactive,
O=S(=O)(O)c1ccc(N=Nc2c(O)ccc3cc(S(=O)(=O)O)ccc23)cc1,inactive,
CC(=O)c1ccccc1,inactive,
O=C(O)c1cccc(C(=O)O)c1,inactive,
c1ccc2cc3ccccc3cc2c1,inactive,
Cc1nc(-c2ccccn2)ncc1C(=O)Nn1cc(C)c2cc(F)ccc21,inactive,
O=C(NO)C1(NS(=O)(=O)c2ccc(Oc3ccc(F)cc3)cc2)CCOCC1,inactive,
CCCCCCCC1CCC(=O)O1 (stereo not given),,31.9 µM (active)
CCc1ccc(O)c(C(C)(C)C)c1,inactive,
